The list is not random: actives were taken first. Their share in the collection is about 1.2%.
PLC-beta3 inh: PLC-beta3 (human) inhibition, primary screen. Q01970. Purified PLC-beta3, fluorogenic substrate, fluorescence. inhibition, % at 12.2 µM. actives 0.18% (n = 370,000). AID 720704;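 also: 0% = median of compound wells on plate and 100% = full blocker control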
GC-B act: GC-B (human) receptor activation; actives 0.11% (n = 370,000); HEK293-GC-B cells, CNP EC30, cGMP TR-FRET; 0% at EC30 CNP, 100% saturating CNP; P20594; activation, % at 10 µM;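 active = activation at 10 µM reaching about 35% in either raw or pattern-adjusted values, limit read from the data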
GC-A act: GC-A (human) enzyme activation; actives 0.14% (n = 370,000); P16066; HEK293 GC-A cells, cGMP TR-FRET, EC30 ANP; 0% at EC30 ANP, 100% saturating ANP; activation, % at 10 µM; AID 1671463; in the data active = activation above about 40%
Target sequence (P16066 whole entry, looked up): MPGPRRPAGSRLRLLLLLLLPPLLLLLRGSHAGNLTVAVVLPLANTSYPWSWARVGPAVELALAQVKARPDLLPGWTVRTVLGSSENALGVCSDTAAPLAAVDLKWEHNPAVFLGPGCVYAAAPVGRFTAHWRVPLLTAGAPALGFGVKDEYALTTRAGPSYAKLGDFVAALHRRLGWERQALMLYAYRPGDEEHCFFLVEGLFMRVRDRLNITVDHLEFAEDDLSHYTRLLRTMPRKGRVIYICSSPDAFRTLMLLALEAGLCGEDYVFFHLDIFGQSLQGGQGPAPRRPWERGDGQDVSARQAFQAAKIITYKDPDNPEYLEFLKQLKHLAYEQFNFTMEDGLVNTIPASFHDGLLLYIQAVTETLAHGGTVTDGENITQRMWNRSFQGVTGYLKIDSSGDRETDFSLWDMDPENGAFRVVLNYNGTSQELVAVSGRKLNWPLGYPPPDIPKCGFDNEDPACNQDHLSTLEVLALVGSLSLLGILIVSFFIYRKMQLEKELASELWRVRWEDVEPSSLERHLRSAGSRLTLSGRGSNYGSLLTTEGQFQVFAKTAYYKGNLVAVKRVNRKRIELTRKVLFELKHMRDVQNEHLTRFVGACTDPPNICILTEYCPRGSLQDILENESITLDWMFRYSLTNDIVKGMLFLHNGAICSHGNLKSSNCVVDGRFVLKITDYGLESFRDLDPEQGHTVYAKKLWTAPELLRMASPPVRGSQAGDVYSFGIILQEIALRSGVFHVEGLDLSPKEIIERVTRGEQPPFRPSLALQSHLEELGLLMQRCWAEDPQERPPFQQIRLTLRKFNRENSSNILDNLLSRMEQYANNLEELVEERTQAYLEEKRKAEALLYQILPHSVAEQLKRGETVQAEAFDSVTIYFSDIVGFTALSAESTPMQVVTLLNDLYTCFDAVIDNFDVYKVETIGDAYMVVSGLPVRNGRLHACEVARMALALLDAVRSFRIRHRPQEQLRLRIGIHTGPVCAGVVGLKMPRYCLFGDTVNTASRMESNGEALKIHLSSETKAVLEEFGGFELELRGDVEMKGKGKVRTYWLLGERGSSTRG
PLC-gamma1 inh: blocks human PLC-gamma1 enzyme activity; P19174; purified PLC-gamma1, fluorogenic substrate, fluorescence; inhibition, % at 12.2 µM; actives 0.84% (n = 370,000); in the data active = inhibition above about 9.5%
PLCgamma1 ctr: counter-screen for PLC-beta3 inhibitors: inhibitors of human PLC-gamma1 | shares compounds with PLC-gamma1 inh | purified PLC-gamma1, fluorogenic substrate, fluorescence | inhibition, % at 12.3 µM | actives 3.1% (n = 3,300); in the data active = inhibition above about 9.5%
PLCbeta3 conf: confirmation of human PLC-beta3 inhibitors; shares compounds with PLC-gamma1 inh; purified PLC-beta3, fluorogenic substrate fluorescence; inhibition, % at 12.3 µM; actives 1% (n = 3,300); AID 743261
An asterisk follows results filed as active; x = not tested or not shown. Rule as the data show it, unless noted: active = inhibition above about 11%; inactive = the rest.

SMILES	PLC-beta3 inh	GC-B act	GC-A act	PLC-gamma1 inh	PLCgamma1 ctr	PLCbeta3 conf
CCCc1nc2c(=O)n(C)c(=O)nc-2n(C)n1	-5.5	12.1	2.0	55.3*	43.4*	3.5
COc1ccc(CNCCC(c2ccc(OC(C)C)cc2)c2ccccc2OC)cc1 (stereo not drawn)	-0.4	-15.3	-26.1	8.0	x	x
Cc1ccc(C(NC(N)=O)c2ccccc2)cc1 (stereo not drawn)	4.4	-2.6	0.1	12.2*	-7.9	-5.8
C/C=C/C=N\NC(=O)c1ccncc1	-1.9	2.6	-1.9	0.1	x	x
CC(Oc1ccc([N+](=O)[O-])cc1)C(=O)NCC1CCCO1 (stereo not drawn)	2.5	6.8	1.3	11.4*	-0.8	4.0
O=C(Oc1ccc(Br)cc1C(=S)N1CCCC1)c1ccccc1F	1.7	4.4	-0.6	13.2*	-4.2	-2.8
Cc1ccc(S(=O)(=O)N2[C@@H](c3ccc(Cl)cc3)C(C(=O)O)=CC[C@H]2c2cccs2)cc1	-3.5	2.6	2.5	-4.3	x	x
COC(=O)[C@]12C[C@H](CC(=O)NCc3ccc(OC)c(OC)c3)C(=O)N(CCc3ccc(OC)c(OC)c3)C1=C[C@H](COCc1ccccc1)O[C@@H]2C	0.7	4.8	2.7	-0.8	x	x
CCOc1ccccc1OCC(=O)OCC(=O)c1c(C)[nH]c2ccccc12	-5.9	-3.0	2.5	5.8	x	x
O=C(NCCCN1CCOCC1)C(=O)NCc1ccccc1	-4.9	-1.5	-1.1	-2.2	x	x
OC(COc1ccc(Cl)cc1)CN1CCCCC1 (stereo not drawn)	0.1	0.9	-1.6	-2.5	x	x
Cc1cccc(NC(=O)CCc2ccccc2)c1C	3.5	4.5	-0.9	11.7*	-10.2	0.0
CCN=C1SC(CC(=O)Nc2ccccc2OCC)C(=O)N1CC (stereo not drawn)	-2.9	1.2	2.2	1.2	x	x
Cc1ccc(Oc2ccc(Cl)cc2N)cc1	1.7	-4.4	-1.0	-0.6	x	x
Cc1ccc[n+](-c2[nH]c(=O)sc2/C=N/NC(=O)c2ccccc2[O-])c1	1.2	0.5	-3.2	14.3*	2.9	-0.6
COc1ccccc1/C=C(/C(=O)OCC(=O)NCc1ccccc1)c1ccccc1	12.1*	-0.2	-6.1	12.7*	-1.2	-1.5
CC(C)(C)n1nnnc1CN(Cc1cccnc1)Cc1ccccc1Cl	0.7	-12.4	-7.5	4.9	x	x
COCCCNC(=O)Cn1ncc2c(=O)oc3ccccc3c21	2.2	2.9	-4.9	3.2	x	x
O=C(NCC1CCCO1)c1ccc(Oc2ccc([N+](=O)[O-])cc2)cc1 (stereo not drawn)	-1.9	-1.1	3.6	2.9	x	x
CCCCOc1ccc(C(=O)Nc2ccc(N3CCN(C)CC3)cc2)cc1	3.0	-2.1	-0.9	0.6	x	x
O=C(CN(Cc1ccc(F)cc1)C(=O)C1CSC(=O)C1)NC1CCCCC1 (stereo not drawn)	-1.3	0.1	2.1	2.6	x	x
CSCC[C@H](NC(=O)COc1ccc(Cl)cc1)C(=O)N1CCC2(CC1)NCCc1[nH]cnc12	-2.6	4.4	-1.6	11.3*	-7.2	-6.2
CCOc1ccc(-c2cc(N)n(S(=O)(=O)c3ccc(OC)c(OC)c3)n2)cc1	10.8*	-4.3	-5.2	3.5	0.4	-7.3
CCN(CC)S(=O)(=O)c1ccc2c(c1)c(=O)c(C(=O)NCc1cccs1)cn2C	3.8	1.7	-0.1	9.6*	-4.3	-5.4
O=C(O)C1C(c2ccccc2)C(C(=O)N2CCOCC2)C1c1ccccc1 (stereo not drawn)	4.2	1.9	4.7	6.3	x	x
SMILES	PLC-beta3 inh	GC-B act	GC-A act	PLC-gamma1 inh	PLCgamma1 ctr	PLCbeta3 conf
Cc1ccc(N2C(=O)CC(Cn3nc(C)cc3C)C2=O)cc1 (stereo not drawn)	-0.8	6.6	3.8	10.7*	7.4	0.9
O=C(CNC(=O)c1ccc(OC(F)F)cc1)NC1CCCc2ccccc21 (stereo not drawn)	-2.5	-2.2	-0.5	3.9	x	x
CC(Sc1ccc2c(c1)OCCO2)C(=O)Nc1ccc(N2CCOCC2)cc1 (stereo not drawn)	-3.5	-3.2	2.8	13.1*	-5.0	-0.9
COc1cccc(C(=O)C2CCCN(C(=O)c3ccccc3Cl)C2)c1 (stereo not drawn)	-6.5	-0.3	0.5	-3.7	x	x
Cc1ccc(C(=O)NCCCN2CCOCC2)cc1S(=O)(=O)N1CCOCC1	-1.1	4.2	-0.4	10.2*	-6.9	-2.4
Clc1ccc(C2CSc3c4ncnc-4ncn32)cc1 (stereo not drawn)	2.5	-0.5	-1.2	10.8*	-7.8	-0.5
O=C(NCCCN1CCOCC1)c1ccccc1	5.5	9.2	-6.6	11.9*	-2.3	2.2
O=C1C=C(NCc2ccc(Cl)cc2)CC(c2ccco2)C1 (stereo not drawn)	0.4	5.3	-1.5	10.7*	-9.6	-5.9
CC(C)CN1C(=O)[C@@]2(CC(=O)N(C)C2c2ccccc2)c2cc(-n3cc(CCc4ccccc4)nn3)ccc21 (stereo partly drawn)	0.9	-7.9	-5.0	10.1*	-2.2	-0.5
COc1cccc(Nc2nc3ccc(C(=O)c4ccccc4)cc3n3cnnc23)c1	-4.5	-2.5	1.4	-3.4	x	x
COC(=O)C1=C(C)N(Cc2ccc(C(F)(F)F)cc2)C(=NCc2ccc(OC)cc2)NC1c1ccccc1C(F)(F)F (stereo not drawn)	3.7	-2.4	-6.9	9.9*	-4.7	-5.2
O=C(N/N=C/c1ccc(-c2ccccc2)o1)c1ccccc1O	-40.5	-4.6	-0.9	-20.0	x	x
C#CCNC(=O)C1=C[C@H](c2ccc3c(c2)OCO3)C[C@H](OCCCCO)O1	-75.2	1.9	0.3	-49.6	x	x
N#Cc1cccc(NC(=O)Cc2ccccc2)c1	-4.3	-1.8	0.7	3.5	x	x
CC1CC(C)CN(C(=O)COC(=O)COc2ccccc2C#N)C1 (stereo not drawn)	0.9	0.1	-1.2	12.7*	-6.2	-1.6
Cc1cccc(OCC(=O)OCC(=O)N2CCCc3ccccc32)c1C	-4.2	-0.5	-3.3	11.1*	0.3	3.1
CC1(C(=O)NS(=O)(=O)c2ccccc2Cl)CCN1C(=O)CC(c1ccccc1)c1ccccc1 (stereo not drawn)	-1.9	2.4	-0.2	-1.4	x	x
CCCCN(CCCNC(=O)Cn1nc(CC)n2c(cc3sc(C)cc32)c1=O)Cc1ccccc1	-9.7	-4.3	-6.8	3.9	x	x
CCOC(=O)C1NC(=O)CC1c1ccccc1 (stereo not drawn)	7.7	-7.6	7.0	11.0*	6.8	3.4

Source: PubChem (several laboratories)
